Drawing on PubChem BioAssay (EPA / NIEHS), this text covers outcome and AC50 for five molecules.

Assay [1] can be described thus: ATG_GLI_CIS: Attagene CIS-FACTORIAL HepG2 Assay for human Zinc Finger Protein GLI1 (AID 2282945; active = hit-call score of the fitted dose curve at least 0.9, where 1 is the maximum; inactive = score below 0.9). Conditions: HepG2, Attagene cis-factorial reporter mRNA, GLI element; actives raise or lower the signal. Summed up:
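Bidirectional curve fits relative to DMSO, using reporter mRNA levels from RT-PCR plus capillary electrophoresis. Cells were HepG2 transiently carrying cis-regulated reporter constructs, harvested 24 h after dosing.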

For assay [2], the target named is Hepatocyte nuclear factor 6 (Homo sapiens) (UniProt Q9UBC0). Description: ATG_HNF6_CIS: Attagene CIS-FACTORIAL HepG2 Assay for human Hepatocyte Nuclear Factor 6 (HNF6) (AID 2282952; active = hit-call score of the fitted dose curve at least 0.9, where 1 is the maximum; inactive = score below 0.9). As to conditions: HepG2 Attagene cis-factorial HNF6 reporter transcription; actives raise or lower the signal. Summed up:
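Endogenous transcription factor activity in human HepG2 liver cells was captured through cis-regulated reporter constructs. After 24 h treatment, reporter mRNA was measured by RT-PCR with capillary electrophoresis, and activity was fitted in both directions relative to DMSO.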

In assay [3] the target is Heat shock factor protein 1 (Homo sapiens) (UniProt Q00613). The assay can be described thus: ATG_HSE_CIS: Attagene CIS-FACTORIAL HepG2 Assay for human Heat Shock Transcription Factor 1 (HSE) (AID 2282953; active = hit-call score of the fitted dose curve at least 0.9, where 1 is the maximum; inactive = score below 0.9). As to conditions: HepG2 HSE cis-reporter, Attagene RNA transcription; actives raise or lower the signal. Summed up: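 After a 24 h incubation with test chemical, transfected HepG2 cells were harvested for RNA; reporter transcripts were measured by RT-PCR and capillary electrophoresis. Values reflect gain or loss of signal relative to DMSO.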

The nature of assay [4]: ATG_PBREM_CIS: Attagene CIS-FACTORIAL HepG2 Assay for human Phenobarbital-responsive Enhancer Module (PBREM) (AID 2282955; active = hit-call score of the fitted dose curve at least 0.9, where 1 is the maximum; inactive = score below 0.9). Conditions: HepG2 PBREM cis-reporter, Attagene multiplexed transcription; actives raise or lower the signal. Summed up:
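Measures endogenous factor action on a phenobarbital-responsive enhancer module. HepG2 transiently carrying cis reporters, 24 h treatment, mRNA read-out by RT-PCR plus capillary electrophoresis.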

Assay [5] can be described thus: ATG_SREBP_CIS: Attagene CIS-FACTORIAL HepG2 Assay for human Sterol Regulatory Element Binding (SREBP) (AID 2282962; active = hit-call score of the fitted dose curve at least 0.9, where 1 is the maximum; inactive = score below 0.9). Conditions: HepG2 Attagene cis-factorial SREBP reporter, mRNA; actives raise or lower the signal. Summed up: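 Endogenous factor activity is measured in HepG2 through multiplexed reporter units under cis-element control. Following a 24 h incubation, reporter transcripts are reverse-transcribed, PCR-amplified and sized by capillary electrophoresis; activity is fitted in both directions relative to DMSO.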

The target in assay [6] is Signal transducer and activator of transcription 3 (Homo sapiens) (UniProt P40763). The assay can be described thus: ATG_STAT3_CIS: Attagene CIS-FACTORIAL HepG2 Assay for human Signal Transducer and Activator of Transcription 3 (STAT3) (AID 2282963; active = hit-call score of the fitted dose curve at least 0.9, where 1 is the maximum; inactive = score below 0.9). Conditions: HepG2, Attagene cis-factorial STAT3 reporter transcription; actives raise or lower the signal. The essentials:
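Cis-factorial format: endogenous transcription factors in HepG2 drive transfected reporter units. After 24 h treatment, reporter RNA was reverse-transcribed, amplified, FAM-labelled and HpaI-digested before CE analysis; activity scored in both directions against DMSO.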

Assay [7] in a line: ATG_NF_kB_CIS: Attagene CIS-FACTORIAL HepG2 Assay for human Nuclear Factor Kappa B (NF-kB) (AID 2282991; active = hit-call score of the fitted dose curve at least 0.9, where 1 is the maximum; inactive = score below 0.9). Conditions: HepG2 Attagene cis-factorial NF-kB reporter mRNA; actives raise or lower the signal. The essentials:
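Fluorescence of labelled RT-PCR products separated by capillary electrophoresis gives reporter mRNA levels from transfected HepG2 cells exposed 24 h; values are fitted in both directions relative to DMSO.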

Assay [8] in a line: ATG_Oct_MLP_CIS: Attagene CIS-FACTORIAL HepG2 Assay for human Octamer-Binding Transcription Factor (Oct) (AID 2282993; active = hit-call score of the fitted dose curve at least 0.9, where 1 is the maximum; inactive = score below 0.9). Conditions: HepG2 Attagene cis-factorial Oct reporter, mRNA; actives raise or lower the signal. The essentials:
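Cells of the HepG2 line express promoter-controlled reporter sequences whose mRNA levels, after 24 h treatment, are measured by RT-PCR and capillary electrophoresis. Increases and decreases are scored relative to DMSO.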

In assay [9] the target is human Retinoid X Receptor beta (RXRb), RXRB (gene 6257) (UniProt P28702). The assay can be described thus: ATG_RXRb_TRANS: Attagene TRANS-FACTORIAL HepG2 Assay for human Retinoid X Receptor beta (RXRb) (AID 2283013). The essentials:
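Read-out: reporter mRNA induction via RT-PCR plus capillary electrophoresis fluorescence, analysed as signal increase relative to DMSO. Cells were human HepG2, transiently transfected with GAL4-UAS reporter constructs and chimeric receptor-Gal4 fusions, dosed for 24 h.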

Assay [10] can be described thus: TOX21_p53_BLA_p2_viability: Viability Assessment in the Tox21 HCT-116 p53 Agonism Beta-lactamase Assay, Phase 2 (AID 2283591).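 Note: compound exposure lasted 16 h at 37 °C; actives lower the ATP signal meaning cytotoxicity.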 Summed up: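 Cytotoxicity readout: CellTiter-Glo ATP luminescence, 30 min at room temperature, after the beta-lactamase read. Cells were HCT116 exposed 16 h at 37C to compounds pin-transferred at 217-fold dilution from DMSO stocks.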
A short description of assay [11]: TOX21_p53_BLA_p3_viability: Viability Assessment in the Tox21 HCT-116 p53 Agonism Beta-lactamase Assay, Phase 3 (AID 2283593).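 Note: cells exposed to compound for 16 h before reading.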 The essentials:
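Cellular ATP was quantified by CellTiter-Glo luminescence, read after 30 min at room temperature. Beforehand, HCT116 cells (4000/well) received compound 5 h post-seeding, 217-fold diluted from DMSO, then incubated 16 h at 37C.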

The target of assay [12] is Cellular tumor antigen p53 (Homo sapiens) (UniProt P04637). The assay can be described thus: TOX21_p53_BLA_p3_ratio: Tox21 HCT-116 p53 Agonism Beta-lactamase Assay, Ratio, Phase 3 (AID 2283596). The essentials: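 Cells were seeded at 4000/well, rested 5 h at 37C, then dosed with DMSO compound solutions (217-fold dilution) for 16 h. CCF4-AM substrate was loaded for 2 h at room temperature, and the 460/530 nm emission ratio was fitted for gain of signal versus DMSO.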

Assay [13] has the same target. The assay can be described thus: TOX21_p53_BLA_p5_ratio: Tox21 HCT-116 p53 Agonism Beta-lactamase Assay, Ratio, Phase 5 (AID 2283599). The essentials: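 Beta-lactamase reporter ratio (blue 460 nm over green 530 nm, 405 nm excitation) after 2 h CCF4-AM loading, in HCT-116 cells exposed 16 h at 37 C to compounds pinned at 217-fold dilution. Increases relative to DMSO baseline scored.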

Assay [14] in a line: TOX21_p53_BLA_p5_viability: Viability Assessment in the Tox21 HCT-116 p53 Agonism Beta-lactamase Assay, Phase 5 (AID 2283600). Summed up: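 Viability is taken from cellular ATP content, measured by luciferase luminescence in the same wells after the beta-lactamase ratio read. Cells are seeded at 4000 per well and exposed to DMSO-dissolved compounds, diluted 217-fold, for 16 h.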

Assay [15] has as its target Cellular tumor antigen p53 (Homo sapiens) (UniProt P04637). Description: TOX21_p53_BLA_p4_ratio: Tox21 HCT-116 p53 Agonism Beta-lactamase Assay, Ratio, Phase 4 (AID 2283601). Summed up:
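Signal is the blue/green (460nm/530nm) ratio of cleaved versus uncleaved CCF4-AM substrate, read after 2 h substrate loading. Cells were HCT116 carrying the p53-responsive beta-lactamase reporter, dosed 16 h at 37C, 5% CO2; CellTiter-Glo measured in parallel.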

In assay [16] the target is Hepatocyte nuclear factor 4-alpha (Homo sapiens) (UniProt P41235). Description: ATG_HNF4a_TRANS: Attagene TRANS-FACTORIAL HepG2 Assay for human Hepatocyte Nuclear Factor 4 alpha (HNF4a) (AID 2282982). Conditions: HepG2 HNF4a transactivation reporter, mRNA readout. The essentials: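 Multiplexed reporter assay: transfected HepG2, 24 h exposure, total RNA → oligo(dT) RT → PCR → 6-FAM extension → HpaI digest → CE fluorescence. DMSO = negative control.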

Assay [17] can be described thus: ATG_M_06_TRANS: Attagene TRANS-FACTORIAL HepG2 Assay for M06 Transcription Factor (Internal Marker) (AID 2282983). Conditions: HepG2 Attagene TRANS M06 internal marker reporter. The essentials:
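Human liver HepG2 cells bearing transiently transfected chimeric NR-GAL4 reporter units were treated with chemicals for 24 h. Total RNA was reverse-transcribed, reporter sequences amplified and labelled, then quantified by capillary electrophoresis. Activity was fitted upward relative to DMSO.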

Assay [18] in a line: ATG_GRE_CIS: Attagene CIS-FACTORIAL HepG2 Assay for human Glucocorticoid Response Elements (GRE) (AID 2282947; active = hit-call score of the fitted dose curve at least 0.9, where 1 is the maximum; inactive = score below 0.9). As to conditions: HepG2 GRE cis-reporter, Attagene multiplex mRNA; actives raise or lower the signal. Summed up:
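Multiplexed cis-reporter mRNA induction, HepG2, 24 h post-dose. RT-PCR, FAM-labelled, HpaI-digested amplicons by CE. Bidirectional fit vs DMSO.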

A short description of assay [19]: ATG_NRF2_ARE_CIS: Attagene CIS-FACTORIAL HepG2 Assay for human Nuclear Factor Erythroid 2 Related Factor 2 (NFR2) response to Antioxidant Response Elements (ARE) (AID 2282992; active = hit-call score of the fitted dose curve at least 0.9, where 1 is the maximum; inactive = score below 0.9). Conditions: HepG2 Attagene ARE/NRF2 reporter, transcription factor activity; actives raise or lower the signal. Summed up: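 Endogenous transcription factor activity in human liver HepG2 cells is tracked via a cis-element-driven reporter within a multiplexed set. mRNA induction is read by RT-PCR and capillary electrophoresis after 24 h, with DMSO as baseline.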

In assay [20] the target is human Peroxisome Proliferator-activated Receptor alpha (PPARa), PPARA (gene 5465) (UniProt Q07869). The assay can be described thus: ATG_PPARa_TRANS: Attagene TRANS-FACTORIAL HepG2 Assay for human Peroxisome Proliferator-activated Receptor alpha (PPARa) (AID 2283001). The essentials: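 Transfected HepG2 cells treated with test chemical for 24 h. RNA isolated, reverse-transcribed with oligo(dT), PCR-amplified, FAM-labelled and HpaI-digested. Fragments sized by capillary electrophoresis; gain-of-signal fit relative to DMSO.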

SMILES strings stand for the structures. Results filed as inconclusive are left out. A structure can be active in one record and inactive in another. Activity calls are given as the source filed them. Rule for the calls, unless noted: active = hit-call score of the fitted dose curve at least 0.9, where 1 is the maximum; inconclusive = response in the unintended direction; inactive = score below 0.9.

Sequence of Cellular tumor antigen p53 (Homo sapiens) (P04637 whole entry, looked up): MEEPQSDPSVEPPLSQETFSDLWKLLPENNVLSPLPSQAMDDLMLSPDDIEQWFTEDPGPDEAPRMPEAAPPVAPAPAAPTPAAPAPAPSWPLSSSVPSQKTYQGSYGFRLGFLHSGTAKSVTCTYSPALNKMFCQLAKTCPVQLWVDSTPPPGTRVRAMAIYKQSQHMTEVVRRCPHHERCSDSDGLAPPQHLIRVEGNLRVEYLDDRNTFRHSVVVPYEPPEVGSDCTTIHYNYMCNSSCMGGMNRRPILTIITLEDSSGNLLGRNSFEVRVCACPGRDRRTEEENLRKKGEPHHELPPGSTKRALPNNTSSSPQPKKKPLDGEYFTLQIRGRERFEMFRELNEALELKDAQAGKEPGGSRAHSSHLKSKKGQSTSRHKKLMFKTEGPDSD
Sequence of Signal transducer and activator of transcription 3 (Homo sapiens) (P40763 whole entry, looked up): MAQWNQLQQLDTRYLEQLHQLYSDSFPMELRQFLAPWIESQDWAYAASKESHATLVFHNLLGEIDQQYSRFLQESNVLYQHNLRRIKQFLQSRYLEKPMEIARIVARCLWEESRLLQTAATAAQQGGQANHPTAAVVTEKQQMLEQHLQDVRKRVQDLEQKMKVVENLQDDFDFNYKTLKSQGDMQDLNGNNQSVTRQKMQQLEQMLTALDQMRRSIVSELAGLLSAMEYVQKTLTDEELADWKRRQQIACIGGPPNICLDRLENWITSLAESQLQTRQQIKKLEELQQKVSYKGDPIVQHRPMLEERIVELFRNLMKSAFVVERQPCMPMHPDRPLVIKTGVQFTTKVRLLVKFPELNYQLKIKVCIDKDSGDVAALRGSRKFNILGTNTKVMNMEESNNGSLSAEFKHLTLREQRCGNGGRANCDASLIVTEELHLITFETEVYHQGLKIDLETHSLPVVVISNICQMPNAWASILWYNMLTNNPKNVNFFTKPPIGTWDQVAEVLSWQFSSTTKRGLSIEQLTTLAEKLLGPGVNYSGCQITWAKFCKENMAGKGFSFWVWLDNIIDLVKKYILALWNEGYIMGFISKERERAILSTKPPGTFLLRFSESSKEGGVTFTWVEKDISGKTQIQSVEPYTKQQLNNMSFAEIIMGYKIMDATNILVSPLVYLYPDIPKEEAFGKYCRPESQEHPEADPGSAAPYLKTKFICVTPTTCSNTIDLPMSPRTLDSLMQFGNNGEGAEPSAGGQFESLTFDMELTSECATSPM
Sequence of Hepatocyte nuclear factor 6 (Homo sapiens) (Q9UBC0 whole entry, looked up): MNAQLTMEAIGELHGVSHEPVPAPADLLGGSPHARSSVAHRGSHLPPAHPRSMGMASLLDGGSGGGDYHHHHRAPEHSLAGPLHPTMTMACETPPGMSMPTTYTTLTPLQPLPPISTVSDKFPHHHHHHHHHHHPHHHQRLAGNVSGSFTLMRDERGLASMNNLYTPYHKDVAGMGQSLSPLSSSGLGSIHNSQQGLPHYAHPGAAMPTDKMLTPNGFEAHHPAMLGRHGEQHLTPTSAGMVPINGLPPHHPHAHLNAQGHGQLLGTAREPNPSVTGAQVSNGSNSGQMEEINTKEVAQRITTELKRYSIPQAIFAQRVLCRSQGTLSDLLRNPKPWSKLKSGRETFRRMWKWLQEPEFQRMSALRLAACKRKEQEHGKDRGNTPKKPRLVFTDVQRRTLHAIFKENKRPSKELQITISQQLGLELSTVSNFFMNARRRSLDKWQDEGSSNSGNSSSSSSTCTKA
Sequence of human Retinoid X Receptor beta (RXRb), RXRB (gene 6257) (P28702 whole entry, looked up, the tested form may be a part): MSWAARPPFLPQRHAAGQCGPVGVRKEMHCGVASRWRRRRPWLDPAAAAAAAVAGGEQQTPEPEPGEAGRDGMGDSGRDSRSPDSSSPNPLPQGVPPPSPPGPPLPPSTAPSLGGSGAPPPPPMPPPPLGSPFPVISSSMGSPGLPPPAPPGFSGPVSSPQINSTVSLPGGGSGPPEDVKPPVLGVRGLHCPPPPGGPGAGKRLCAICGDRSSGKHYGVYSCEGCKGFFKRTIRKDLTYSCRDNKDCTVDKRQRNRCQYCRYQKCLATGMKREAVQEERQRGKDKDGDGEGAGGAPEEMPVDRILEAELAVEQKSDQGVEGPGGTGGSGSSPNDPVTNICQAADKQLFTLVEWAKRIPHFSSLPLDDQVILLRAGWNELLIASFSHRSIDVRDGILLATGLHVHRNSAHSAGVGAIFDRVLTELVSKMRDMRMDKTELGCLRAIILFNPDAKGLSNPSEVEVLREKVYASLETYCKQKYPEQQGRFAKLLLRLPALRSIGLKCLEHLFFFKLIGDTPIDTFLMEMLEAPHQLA
Sequence of Heat shock factor protein 1 (Homo sapiens) (Q00613 whole entry, looked up): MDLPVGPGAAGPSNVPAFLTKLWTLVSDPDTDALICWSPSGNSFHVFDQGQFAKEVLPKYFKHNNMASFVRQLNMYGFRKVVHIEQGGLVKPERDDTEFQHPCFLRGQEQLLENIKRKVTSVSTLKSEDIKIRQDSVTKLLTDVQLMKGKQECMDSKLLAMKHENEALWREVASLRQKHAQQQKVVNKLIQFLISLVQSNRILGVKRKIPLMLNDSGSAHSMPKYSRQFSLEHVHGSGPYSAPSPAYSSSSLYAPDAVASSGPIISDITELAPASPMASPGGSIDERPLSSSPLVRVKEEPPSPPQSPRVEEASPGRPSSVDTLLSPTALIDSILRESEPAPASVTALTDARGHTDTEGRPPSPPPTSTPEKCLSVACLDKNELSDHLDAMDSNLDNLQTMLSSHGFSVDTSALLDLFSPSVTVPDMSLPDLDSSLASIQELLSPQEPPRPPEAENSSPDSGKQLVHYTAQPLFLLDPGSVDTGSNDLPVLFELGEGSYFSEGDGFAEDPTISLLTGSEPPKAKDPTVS
Sequence of Hepatocyte nuclear factor 4-alpha (Homo sapiens) (P41235 whole entry, looked up): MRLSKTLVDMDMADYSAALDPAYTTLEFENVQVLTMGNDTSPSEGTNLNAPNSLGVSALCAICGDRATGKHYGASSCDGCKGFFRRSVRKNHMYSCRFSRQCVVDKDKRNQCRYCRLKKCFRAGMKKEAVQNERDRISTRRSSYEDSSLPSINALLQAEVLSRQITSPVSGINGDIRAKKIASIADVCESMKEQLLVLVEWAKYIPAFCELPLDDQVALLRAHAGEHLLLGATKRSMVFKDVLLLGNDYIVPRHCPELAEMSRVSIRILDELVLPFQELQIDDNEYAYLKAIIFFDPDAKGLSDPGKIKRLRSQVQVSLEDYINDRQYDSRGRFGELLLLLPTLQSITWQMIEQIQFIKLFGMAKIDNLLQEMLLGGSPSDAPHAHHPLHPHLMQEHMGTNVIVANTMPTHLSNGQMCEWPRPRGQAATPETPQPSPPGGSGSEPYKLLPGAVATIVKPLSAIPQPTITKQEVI
Sequence of human Peroxisome Proliferator-activated Receptor alpha (PPARa), PPARA (gene 5465) (Q07869 whole entry, looked up, the tested form may be a part): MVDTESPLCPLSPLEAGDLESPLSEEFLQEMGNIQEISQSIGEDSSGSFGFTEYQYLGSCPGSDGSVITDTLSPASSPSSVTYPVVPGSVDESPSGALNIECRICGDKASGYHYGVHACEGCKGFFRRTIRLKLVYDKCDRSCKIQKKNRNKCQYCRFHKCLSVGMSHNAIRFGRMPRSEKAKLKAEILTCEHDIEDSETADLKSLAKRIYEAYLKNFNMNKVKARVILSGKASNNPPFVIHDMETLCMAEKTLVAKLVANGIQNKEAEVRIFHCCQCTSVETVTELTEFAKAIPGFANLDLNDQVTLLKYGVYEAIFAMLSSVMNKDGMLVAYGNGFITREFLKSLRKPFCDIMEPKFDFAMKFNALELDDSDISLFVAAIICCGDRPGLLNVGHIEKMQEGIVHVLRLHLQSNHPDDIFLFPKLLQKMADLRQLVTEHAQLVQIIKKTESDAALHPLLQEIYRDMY

For the molecule `CCCN[C@H]1CCc2nc(N)sc2C1`, the molecule was called inactive in assay [1], in [2], in [3], in assay [4], in [5] and in assay [6]. The result in [7], in [8], in assay [9], in assay [10], in assay [11] and in [12] was inactive. Moreover, the outcome in [13], in assay [14] and in [15] was inactive.
For `C=C1CC[C@H]2C[C@@H]1C2(C)C`, the call in [1], in [2], in assay [3], in [6], in [16] and in assay [17] was inactive. Besides, in [7], the molecule was called inactive.
As for `CC1(C)S[C@@H]2[C@H](NC(=O)[C@H](N)c3ccccc3)C(=O)N2[C@H]1C(=O)O`, the molecule was classed as inactive in assay [1], in [18], in [3], in assay [5], in assay [16] and in assay [17]. In addition, the molecule was classed as inactive in assay [19], in assay [8], in assay [20], in assay [10], in assay [11] and in assay [12]. Also, the result in assay [13], in assay [14] and in [15] was inactive.
The AC50 is the midpoint of the concentration-response curve, whichever way the signal moves. Turning to `CN(C)CCCN1c2ccccc2CCc2ccc(Cl)cc21`, the molecule was classed as inactive in assay [1], in assay [18], in assay [2], in assay [3], in [4] and in [6]. In addition, the outcome in assay [16], in assay [17], in [7], in assay [8], in assay [20] and in assay [12] was inactive. Moreover, the result in assay [13], in assay [14] and in [15] was inactive. The AC50 in assay [9] is 5.79 µM (active); in assay [10] it was 79 µM (active); in assay [13], 86.8 µM (active); in [14] it was 77.1 µM (active).
For `Nc1ccc(S(=O)(=O)Nc2cnc3ccccc3n2)cc1`, the outcome in [18], in assay [3], in assay [4], in assay [5], in assay [6] and in [16] was inactive. The outcome in [17], in assay [7], in assay [8], in assay [10], in assay [11] and in assay [12] was inactive. The outcome in [13], in [14] and in [15] was inactive. For the same molecule, in assay [9], the AC50 is 31.5 µM (active).
